PubChem BioAssay AID504834 (National Center for Advancing Translational Sciences (NCATS), 2011)
The whole screen tested about 320,000 compounds, of which about 22,000 (6.9%) were called active. Roughly 27% stayed inconclusive and do not appear here. Shown is part of a subset that was picked to be rich in actives. Entries that show only a call come without a potency. A number with no mark means an inactive call. The call rests on the fitted dose curve; in most records, active means well fitted inhibition curve with a large enough effect; inconclusive means small, poorly fitted or top-dose-only effect, or another doubt; inactive means no such curve, though single readings can be large or run the other way.
Potency means the concentration at half of the fitted maximal effect.

Assay: Primary qHTS for delayed death inhibitors of the malarial parasite plastid, 96 hour incubation
Details: P. falciparum luciferase reporter growth; series mostly up to 28.7 µM
Summary of the method: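 Two-generation exposure (96 h) targets delayed-death phenotype. Reporter parasites carrying integrated firefly luciferase, in red cells at 2% hematocrit and 0.05% parasitemia final, kept at 37 C, 5% CO2; luminescence loss indicates inhibition.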
For `COCC1CCN(C(=O)CCc2nnc(C3(c4ccc(Cl)cc4)CCC3)o2)C1` (stereo not given), the Potency was “inactive”. In the case of `O=C(NCc1cccc(Cl)c1)C1=CC=CN2CCS(=O)(=O)N=C12`, the Potency is reported as “inactive”. With `O=S(=O)(Cc1noc(-c2ccc(OC(F)(F)F)cc2)n1)c1ccc(F)cc1` the Potency was “inactive”. With `COc1ccc(F)cc1S(=O)(=O)N1CCCCC1` the Potency was “inactive”. For `CNC(=O)C1CCN(S(=O)(=O)c2c(C)noc2/C=C/c2cccc(C)c2)CC1`, the Potency was 10.4 µM (active). In the case of `Cc1[nH][nH]c(=O)c1C(c1ccc2c(c1)OCO2)c1c(C)[nH][nH]c1=O`, the Potency is reported as “inactive”. With `COc1ccc(OC)c(C2C3=C(N=c4s/c(=C\c5cccc(O)c5)c(=O)n42)c2ccccc2CC3)c1` (stereo not given) the Potency was 2.08 µM (active). With `CC1CCC(N2CC(=O)N(Cc3ccc4c(c3)OCO4)C(c3ccc(F)cc3)C2=O)CC1` (stereo not given) the Potency was 9.28 µM (active). For `COc1ccccc1C(=O)NCCn1cc(SCC(=O)NCc2ccco2)c2ccccc21`, the Potency was “inactive”. For `N#Cc1ccccc1-n1c(N)c(C(=O)N2CCCC2)sc1=S`, the Potency was 3.7 µM (active). In the case of `O=C1CCN(Cc2ccc([N+](=O)[O-])cc2)CCN1[C@H](CO)Cc1ccccc1`, the Potency is reported as “inactive”. With `O=C(Nc1nnc(C2CC2)s1)c1cc(Cl)sc1Cl` the Potency was “inactive”. With `Cc1cccc(Cn2cnc3c(N)c(C)c(C)cc32)c1` the Potency was 10.4 µM (active). For `CCCCOC(=O)Nc1nnc(CC(=O)NCc2ccccc2)s1`, the Potency was “inactive”. With `CC(=O)c1cc(CN2CCC(n3nccc3NC(=O)c3ccccc3Cl)CC2)cs1` the Potency was “inactive”. For `CCOC(=O)c1c(NC(=O)CSc2nnc(Cc3csc(N)n3)n2C)sc(C)c1C`, the Potency was “inactive”. In the case of `O=C(NCCNc1ccccc1[N+](=O)[O-])c1ccccc1F`, the Potency is reported as “inactive”. For `CCc1ccc(CN(C)C(=O)CCc2nnc(-c3ccc(-c4ccccc4)cc3)o2)nc1`, the Potency was 11.7 µM (active). For `O=C(NCc1ccco1)C1CCCN(S(=O)(=O)c2ccccc2)C1` (stereo not given), the Potency was “inactive”. For `Cc1ccc(F)c(NC(=O)CCOc2ccccc2C)c1`, the Potency was “inactive”. Work on `Cc1cc(C)n(-c2nc(C(F)(F)F)nc3ccccc23)n1` yielded an activity change, negative = inhibition of 14% [at 5.75 µM]. With `Cn1c(=O)n(C)c2cc(C(=O)Nc3ccc(Br)cc3)ccc21` the Potency was “inactive”. For `COCCN(C(=O)COC(=O)Cc1cccc(OC)c1)c1c(N)n(Cc2ccccc2)c(=O)[nH]c1=O`, the Potency was “inactive”. With `Cc1cccc(N2CCN(C(=O)CCS(=O)(=O)c3ccc4c(c3)NC(=O)C(C)S4)CC2)c1C` (stereo not given) the Potency was “inactive”. For `Cc1ccc(S(=O)(=O)N2[C@@H](c3ccccc3F)C(C(=O)O)=CC[C@H]2c2ccc(Cl)cc2)cc1`, the Potency was “inactive”. In the case of `Nc1nc(SCC(=O)Nc2ccc(Cl)cc2C(F)(F)F)n[nH]1`, the Potency is reported as “inactive”. With `O=C(/C=C/c1ccccc1)N/C(=C/c1ccccc1)C(=O)Nc1ccccc1O` the Potency was “inactive”. For `CC1CCN(CC(=O)Nc2nccs2)CC1`, the Potency was “inactive”. With `Cc1noc(NS(=O)(=O)c2ccc(NC(=O)c3oc4ccc(F)cc4c3C)cc2)c1C` the Potency was “inactive”. For `O=C(COC(=O)c1ccc(S(=O)(=O)Nc2ccccc2)cc1)NCC1CCCO1` (stereo not given), the Potency was “inactive”. For `O=[N+]([O-])c1ccc(Sc2n[nH]c(-c3ccco3)n2)nc1`, the Potency was “inactive”. With `COc1cc(OC)c2ccc(=O)oc2c1C(CCN1CCN(c2ccccc2)CC1)c1ccc2c(c1)OCO2` (stereo not given) the Potency was 9.28 µM (active). With `CC(=O)OCC(COC(C)=O)OC(C)=O` the Potency was “inactive”. In the case of `CN(Cc1ccccc1)C(=O)COc1ccccc1`, the Potency is reported as “inactive”. In the case of `CCN1CCN(c2ccc(NC(=O)c3cnccn3)cc2)CC1`, the Potency is reported as “inactive”. For `CSc1nc2ccccc2c(=O)n1Cc1ccc(F)cc1`, the Potency was “inactive”. For `Cn1cc(/C=C/C(=O)N2CCCC(C(=O)c3ccc(C(F)(F)F)cc3)C2)cn1` (stereo not given), the Potency was 10.4 µM (active). With `COCCCN(C(=O)CSCc1ccc(C)cc1)c1c(N)n(Cc2ccccc2)c(=O)[nH]c1=O` the Potency was “inactive”. For `COC(=O)c1ccc(COc2ccc(C#N)cc2)o1`, the Potency was “inactive”. With `CCC1S/C(=N/N=C/c2ccco2)NC1=O` (stereo not given) the Potency was “inactive”. With `CCOC(=O)c1c(NC(=O)c2ccc(N3CCOCC3)c([N+](=O)[O-])c2)sc(C)c1C` the Potency was “inactive”. With `CCCSc1nc2c(c(=O)n(C)c(=O)n2C)n1Cc1ccc(C)cc1` the Potency was 13.1 µM (active). For `CC(=O)[C@@]12O[C@@H]1C[C@H]1[C@@H]3CC[C@H]4C[C@@H](O)CC[C@]4(C)[C@H]3CC[C@@]12C`, the Potency was “inactive”. For `Cc1cccc(NC(=O)/C=C/c2ccc3c(c2)OCO3)n1`, the Potency was 9.28 µM (active). With `COc1ccccc1C(CNC(=O)c1cccc(NS(=O)(=O)c2ccc(Br)cc2)c1)N(C)C` (stereo not given) the Potency was 6.57 µM (active). With `Cc1cccc(-c2nc(Nc3ccc(O)cc3)c3ccccc3n2)c1` the Potency was “inactive”. In the case of `CCOC(=O)c1sc2nc(C)[nH]c(=O)c2c1C`, the Potency is reported as “inactive”. In the case of `Cn1c(CC2Sc3ccccc3NC2=O)nnc1SCC(=O)c1ccc(Cl)cc1` (stereo not given), the Potency is reported as “inactive”. In the case of `Cc1cc(C)c(-c2csc(NC(=O)CCCc3nc4ccccc4c(=O)[nH]3)n2)c(C)c1`, the Potency is reported as 0.329 µM (active). For `Cc1ccc2c(C)c(C(=O)N(C)Cc3ccncn3)oc2c1C`, the Potency was “inactive”. For `c1ccc(-n2cccc2)c(N2CCCCC2)c1`, the Potency was “inactive”. For `COc1ccc(/C=C(/NC(=O)c2ccco2)C(=O)Nc2ccc(C(C)=O)cc2)cc1`, the Potency was “inactive”. With `CC(=O)N/C(=N/c1nc(C)cc(C)n1)Nc1ccc(F)cc1F` the Potency was “inactive”. With `O=C(COC(=O)Cc1ccc(F)cc1)Nc1cc(S(=O)(=O)N2CCOCC2)ccc1N1CCCC1` the Potency was “inactive”. In the case of `COc1ccccc1C(=O)NC(=O)COC(=O)c1ccco1`, the Potency is reported as “inactive”. For `Cc1cc([N+](=O)[O-])c(-c2ccc(/C=N/n3cnnc3)o2)cc1Cl`, the Potency was “inactive”. For `COc1cccc(Nc2nnc(SCC(=O)N3CC(C)OC(C)C3)s2)c1` (stereo not given), the Potency was “inactive”. In the case of `Cc1ccc(S(=O)(=O)N(CC(=O)Nc2cccc([N+](=O)[O-])c2)Cc2ccc(Cl)cc2)cc1`, the Potency is reported as “inactive”. In the case of `COc1ccc(NS(=O)(=O)c2ccc(Oc3c(C#N)cccc3C#N)cc2)cc1`, the Potency is reported as “inactive”. In the case of `Cc1ccc(S(=O)(=O)N2CCN(C(=O)c3cccs3)CC2)cc1`, the Potency is reported as “inactive”. For `O=c1o[nH]c(-c2ccccc2)c1N=Nc1c(F)cccc1Cl`, the Potency was “inactive”. With `Cc1cc(C)c(S(=O)(=O)c2ccc(F)cc2C)c(=O)[nH]1` the Potency was “inactive”. In the case of `COC(=O)CSc1nnc(NC(=O)CCc2ccccc2)s1`, the Potency is reported as “inactive”. In the case of `CC(C)CN(CC(C)C)C(=O)CN1c2cccc3cccc(c23)S1(=O)=O`, the Potency is reported as “inactive”. In the case of `COc1ccc(SCCN2CCN(CC(C)C)CCC2=O)cc1`, the Potency is reported as “inactive”. With `CCCCCn1c(SCCC(C)C)nc2c1c(=O)[nH]c(=O)n2C` the Potency was 13.1 µM (active). With `CCOC(=O)Cc1csc(NC(=O)CSc2nc(C)cc(=O)[nH]2)n1` the Potency was “inactive”. In the case of `c1ccc(-c2nccc(-c3ccc(-n4cnc5ccccc54)cc3)n2)nc1`, the Potency is reported as 4.15 µM (active). In the case of `COc1ccc(C)cc1NC(=O)NCCCCc1ccccc1`, the Potency is reported as “inactive”. For `Cc1ccc(CN2C(=O)CCC2C(=O)NCCCN2CCCCC2C)cc1` (stereo not given), the Potency was “inactive”. With `CC(=O)c1nnn(-c2ccc(Cl)cc2C#N)c1C` the Potency was “inactive”. With `COc1cc(C(C)=O)ccc1OC(C)C(=O)Nc1ccc(S(=O)(=O)N2CCCC2)cc1` (stereo not given) the Potency was “inactive”. For `CCN1CCC2(CCN(Cc3cn[nH]c3-c3ccc(OC)c(F)c3)C2)C1` (stereo not given), the Potency was 10.4 µM (active). With `O=C(Nc1ccccc1C(=O)N1CCOCC1)c1ccc(Cl)cc1` the Potency was 13.1 µM (active). In the case of `CC(=O)C1=C(C)NC(=O)NC1c1ccc2c(c1)OCO2` (stereo not given), the Potency is reported as “inactive”. For `O=C(c1ccc(NS(=O)(=O)c2ccc3[nH]c(=O)[nH]c3c2)cc1)N1CCCCC1`, the Potency was “inactive”. With `Cc1sc2nc(SCC(N)=O)n(C)c(=O)c2c1C` the Potency was “inactive”. With `Cc1cc(C)c(NC(=O)c2oc3ccccc3c2COc2ccccc2)c(C)c1` the Potency was 5.22 µM (active). With `CC(C)Cn1c(CN(Cc2ccccc2)Cc2ccccc2)nc2c1c(=O)n(C)c(=O)n2C` the Potency was “inactive”. For `O=C(/C=C/c1ccc(Cl)cc1)NCCCn1ccnc1`, the Potency was “inactive”. In the case of `CCc1cccc(NC(=O)C2CCCN(S(=O)(=O)c3ccc4[nH]c(=O)ccc4c3)C2)c1` (stereo not given), the Potency is reported as “inactive”. With `COCCn1c(C)cc(C(=O)COC(=O)CNC(=O)c2ccco2)c1C` the Potency was “inactive”. In the case of `Cc1cc(NC(=O)COc2ccc([N+](=O)[O-])cc2)no1`, the Potency is reported as “inactive”. With `O=C(Cc1ccc(S(=O)(=O)N2CCOCC2)s1)NCCC(c1ccccc1)c1ccccc1` the Potency was 7.38 µM (active). For `Cc1[nH]c2ccccc2c1C(=O)CN1CC(C)CC(C)C1` (stereo not given), the Potency was “inactive”. In the case of `O=C(O)Cn1c(Cc2ccccc2)nc2ccccc21`, the Potency is reported as “inactive”. For `CC1CCN(C(=O)c2ccccc2NC(=O)Cc2ccccc2)CC1`, the Potency was “inactive”. For `CC(=O)N1CCN(C(=O)c2cc(-c3ccc(C)o3)nc3ccccc23)CC1`, the Potency was “inactive”. With `CC(=O)NC1C(OCc2ccccc2)OC(COC(C)=O)C(OC(C)=O)C1OC(C)=O` (stereo not given) the Potency was “inactive”. With `COc1ccc(C(=O)N(Cc2ccccc2)c2ccc(C)cc2)cc1S(=O)(=O)N1CCOCC1` the Potency was “inactive”. In the case of `O=C(c1ccccc1)N1CCC(CC2CC(c3ccc(Cl)cc3)=NO2)(C(=O)NCC2CCCCC2)CC1` (stereo not given), the Potency is reported as 1.04 µM (active). With `CSc1nnc(NC(=O)c2nc(S(=O)(=O)Cc3ccc(C)cc3)ncc2Cl)s1` the Potency was “inactive”. In the case of `O=C(CSc1nc2[nH]c(=O)[nH]c(=O)c2s1)Nc1cccc(F)c1`, the Potency is reported as “inactive”. With `Cc1ccc(C2CC(c3cccc(NS(C)(=O)=O)c3)=NN2S(C)(=O)=O)cc1` (stereo not given) the Potency was “inactive”. With `Cc1ccccc1NC(=O)c1cc(S(=O)(=O)Nc2cccc(C(=O)O)c2)ccc1Cl` the Potency was “inactive”. In the case of `Cc1cc(C(=O)N/N=C/c2ccccn2)c2ccccc2n1`, the Potency is reported as “inactive”. For `Cn1nc(-c2ccccc2)c2cc([N+](=O)[O-])ccc21`, the Potency was 9.28 µM (active). In the case of `CCCN(CC(=O)Nc1ccccc1OC)C(=O)CCC(=O)c1ccc(F)cc1`, the Potency is reported as “inactive”. In the case of `COc1cccc(NC(=O)N2CCC(NC(=O)C(Cc3cccc(C)c3)NC(C)=O)CC2)c1` (stereo not given), the Potency is reported as “inactive”. In the case of `O=C(O)c1ccc2c(=O)n3c(nc2c1)/C(=C/c1ccc(Cl)c([N+](=O)[O-])c1)CC3`, the Potency is reported as “inactive”. With `CCCS(=O)(=O)N1CCC(CCOc2ccccc2)(C(=O)OCC)CC1` the Potency was “inactive”. For `O=C(CCCN1C(=O)C2C3C=CC(C3)C2C1=O)N1CCN(c2ccccc2)CC1` (stereo not given), the Potency was “inactive”. With `CC[C@]1([C@H]2O[C@@H]([C@@H]3O[C@](O)(CO)[C@@H](C)C[C@H]3C)C[C@H]2C)CC[C@@H]([C@]2(C)CC[C@@]3(C[C@@H](O)[C@@H](C)[C@@H]([C@H](C)[C@H](OC)[C@H](C)C(=O)O)O3)O2)O1` the Potency was 0.019 µM (active). With `Cc1cc(C)cc(Oc2c(C(F)(F)F)oc3cc(OCC(=O)O)ccc3c2=O)c1` the Potency was “inactive”. In the case of `COc1ccc(C[C@H](C(=O)O)N2C(=O)c3ccc(C(=O)O)cc3C2=O)cc1`, the Potency is reported as “inactive”.
